From PubChem BioAssay AID686978 (National Center for Advancing Translational Sciences (NCATS), 2013)
In all, about 420,000 compounds went through this assay and about 64,000 (15%) were called active. Not shown: some 27% with an inconclusive outcome. Not all results are given here. Values without a mark were called inactive. Calls come from the whole dose curve; as a rule, active = well fitted inhibition curve with a large enough effect; inconclusive = small, poorly fitted or top-dose-only effect; inactive = flat fitted curve, though single readings scatter.
% is set by controls: 0 for no effect and ±100 for the full control effect; potency is the fitted concentration of half-maximal effect.

Experiment: qHTS for Inhibitors of human tyrosyl-DNA phosphodiesterase 1 (TDP1): qHTS in cells in absence of CPT; note: nearly all actives have a fitted effect of over 55% in size
Settings: DT40 Tdp1-/- hTDP1 cells, no CPT, ATP luminescence, 48 h; activity change, negative = growth inhibition: at 46.2 µM (top of the series)
From the text: Human tyrosyl-DNA phosphodiesterase 1 (TDP1) is a novel repair gene, and we propose to use it as a new target for anticancer drug development. TDP1 is not an essential protein, but under treatment with topoisomerase I poison (camptothecin: CPT), TDP1 works as a critical factor for cell survival. To directly identify novel TDP1 inhibitors active in a cellular environment, we have knocked-out the Tdp1 gene in chicken DT40 cells (Tdp1-/-) and generated a complemented counterpart cells that contains a stable transfection of the human TDP1 gene (Tdp1-/-;hTDP1 cells). For the primary screen, Tdp1-/-;hTDP1 cells will be exposed to small molecules in the presence or absence of CPT, and their growth kinetics will be evaluated after 48 hours by measuring ATP activity. […] The hit compounds will then be evaluated in the presence or absence of CPT using Tdp1-/- cells. […] In tertiary assays, biochemical gel-based assays will be used to assess whether the hit compounds specifically target TDP1.
To this end, we have screened this cell line against the MLSMR in two primary screens. In one screen we add CPT and in the other we screen in the absence of CPT; this AID represents the screen where CPT was absent.
NIH Chemical Genomics Center [NCGC]
NIH Molecular Libraries Probe Centers Network [MLPCN]
Assay Submitter (PI): Yves Pommier, NCI
DT40-hTDP1 cells without 20 nM Camptothecin (add 20 microL of DMSO in 1 L of cell culture medium) were dispensed at 400 cells/5microL/well in tissue culture treated 1536-well white wall/solid bottom assay plates (Greiner Bio-One North America, NC, U.S.A.) using a Multidrop Combi 8 channel dispenser (Thermo Fisher, Waltham, MA, USA). 23 nL compounds and controls were transferred using the pin tool (Kalypsys, San Diego, CA, USA) to the assay plates. The assay plates were then incubated at 37 masculineC for a minimum 48 hr. Three microL of Cell Titer Glo solution was added to the plates and incubated at RT in dark for 30 min. Luminescence was read using ViewLux (Perkin Elmer) with 1 sec exposure slow speed, high gain and 2x binning.
With `O=C(NCCCn1ccnc1)c1cc2c(s1)CCCC2` the “activity change, negative = growth inhibition” value was 13%. For `COCCN(CC(=O)Nc1ccccc1C)S(=O)(=O)c1ccc(S(=O)(=O)N2CCCC2)cc1`, the “activity change, negative = growth inhibition” value was -15.9%. With `O=C(CN(CC1CCCO1)C(=O)CNS(=O)(=O)c1ccccc1)NCc1ccccc1` (centres undefined) the “activity change, negative = growth inhibition” value was -29.5%. In the case of `COc1ccc2c(c1)c(=O)c(S(=O)(=O)c1ccc(F)cc1)cn2CC(=O)Nc1ccc(C)cc1C`, the “activity change, negative = growth inhibition” value is reported as 24.6%. For `Cc1nc(N2CCOCC2)nc2c1CCCC2`, the “activity change, negative = growth inhibition” value was -3.14%. In the case of `Cn1c(=O)[nH]c2c(c(C(=O)O)nn2C)c1=O`, the “activity change, negative = growth inhibition” value is reported as 8.92%. For `O=C(CN1CCN(C(=O)c2cccc(F)c2)CC1)Nc1ccccc1F`, the “activity change, negative = growth inhibition” value was 14.6%. For `NC(=O)N1CCCC1C(=O)Nc1ccc(Cl)c(Cl)c1` (centres undefined), the “activity change, negative = growth inhibition” value was -28.7%. For `COc1ccc(NC(=O)C2CCCN(S(=O)(=O)c3cccc4cccnc34)C2)cc1` (centres undefined), the “activity change, negative = growth inhibition” value was -42.5%. With `COc1ccc(CCNC(=O)C2CCCN2C(=O)Nc2ccccc2)cc1OC` (centres undefined) the “activity change, negative = growth inhibition” value was 5.92%. In the case of `Cn1c(SCC(=O)N2CCCC2)nnc1-c1cccs1`, the “activity change, negative = growth inhibition” value is reported as -2.82%. With `O=C(O)/C=C/c1cn(Cc2ccccc2)nc1-c1cccs1` the “activity change, negative = growth inhibition” value was 6.28%. In the case of `CCN(CC)CCn1cnc2c1c(=O)n(CCOC(=O)c1cc(OC)c(OC)c(OC)c1)c(=O)n2C`, the “activity change, negative = growth inhibition” value is reported as 0.412%. With `CCOC(=O)CNc1nc(Cl)nc(Nc2ccc(OC)cc2OC)n1` the “activity change, negative = growth inhibition” value was -24.2%. For `O=C(Nc1ccccc1)Oc1cccc2cccnc12`, the Potency was 1.03 µM (active). For `CCc1cc2c(=O)n(-c3ccccc3)c(SCC(=O)O)nc2s1`, the “activity change, negative = growth inhibition” value was 4.2%. For `COc1cc(NC(=S)NCc2ccc(S(N)(=O)=O)cc2)cc(OC)c1`, the “activity change, negative = growth inhibition” value was -21.2%. For `CCCc1nc2ccccc2n1C(C)C(=O)NC(C)(C)C` (centres undefined), the “activity change, negative = growth inhibition” value was -7.62%. With `Cc1cnc(NC(=O)CSc2nnc(C)s2)s1` the “activity change, negative = growth inhibition” value was 7.27%. For `CCN(CC)S(=O)(=O)c1ccc(N(C)Cc2cccc(OC)c2OC)nc1`, the Potency was 18.4 µM (active). With `CCN(CC(=O)Nc1cc(Cl)ccc1C)C(=O)Cn1c(=O)cnc2ccccc21` the “activity change, negative = growth inhibition” value was 4.61%. With `O=C(c1cccnc1NCc1ccccc1)N1CCOCC1` the “activity change, negative = growth inhibition” value was -11.3%. With `Cn1c(SCC(=O)Nc2ccc(Br)cc2F)nnc1-c1ccco1` the “activity change, negative = growth inhibition” value was 6.11%. For `CSCCC(NC(=O)c1ccco1)C(=O)NCCc1ccc(F)cc1` (centres undefined), the “activity change, negative = growth inhibition” value was 7.74%. In the case of `COc1cc(/C=N/NC(=O)Cc2ccccc2)cc(OC)c1OC`, the “activity change, negative = growth inhibition” value is reported as -8.58%. In the case of `Cc1c(CNCCc2ccccc2)c(C(=O)O)c(C)n1-c1ccccc1`, the “activity change, negative = growth inhibition” value is reported as -6.22%. For `COc1ccc(C(CNC(=O)COc2ccc([N+](=O)[O-])cc2)N2CCCCC2)cc1` (centres undefined), the “activity change, negative = growth inhibition” value was -1.85%. In the case of `Cc1oc2ncn(CC(C)C)c(=O)c2c1C(=O)N1CCN(c2ccccc2F)CC1`, the “activity change, negative = growth inhibition” value is reported as -26.2%. In the case of `COc1ccccc1CNc1ncnc2ccc(-c3ccc4c(c3)OCO4)cc12`, the “activity change, negative = growth inhibition” value is reported as -26.4%. In the case of `COc1cc(C(=O)NNC(=O)CN2C(=O)NC3(CCCC3)C2=O)cc(OC)c1OC`, the “activity change, negative = growth inhibition” value is reported as 4.78%. With `CCCCN(C=O)c1c(CC)nc2c(OCCC3CCCCC3)cccn12` the Potency was 9.2 µM (active). For `COc1cc(OC)cc(C(=O)Nc2nnc(SCC(=O)NCC3CCCO3)s2)c1` (centres undefined), the “activity change, negative = growth inhibition” value was 5.33%. In the case of `O=C(NC1=NCCS1)c1ccc(Cl)s1`, the “activity change, negative = growth inhibition” value is reported as 3.11%. With `COc1ccc(C(CNC(=O)c2ccc(OCc3cscn3)cc2)N2CCCC2)cc1` (centres undefined) the “activity change, negative = growth inhibition” value was -19.4%. In the case of `COc1ccc(OCc2cccc(C(=O)N3CCCC3)c2)cc1`, the “activity change, negative = growth inhibition” value is reported as -22.2%. For `Clc1cccc(Cl)c1Cn1nnc(-c2cccs2)n1`, the “activity change, negative = growth inhibition” value was -4.91%. In the case of `CSc1ccccc1NC(=O)c1ccc2c(c1)CCN2S(C)(=O)=O`, the “activity change, negative = growth inhibition” value is reported as -18.4%. In the case of `Cc1nc(SCC(=O)Nc2cc(C)on2)c2c3c(sc2n1)CCCC3`, the “activity change, negative = growth inhibition” value is reported as -22.6%. In the case of `N#C/C(=C1\CCCN1)c1nc(-c2ccccc2)cs1`, the “activity change, negative = growth inhibition” value is reported as -23.2%. With `CC1CCCCN1C(=O)CCS(=O)(=O)Cc1ccccc1` (centres undefined) the “activity change, negative = growth inhibition” value was -3.87%. For `COCCNC(=O)CSc1nc2sccc2c(=O)n1-c1ccccc1`, the “activity change, negative = growth inhibition” value was -14%. With `O=C(c1cccc(Br)c1)N1CCN(C2=NS(=O)(=O)c3ccccc32)CC1` the “activity change, negative = growth inhibition” value was -10.2%. For `CCOC(=O)CN1C(=O)C(O)(CC(=O)c2ccccn2)c2ccccc21` (centres undefined), the Potency was 4.11 µM (active). In the case of `Cc1ccc(S(=O)(=O)N2CCOCC2)cc1C(=O)NCc1ccc(F)cc1`, the “activity change, negative = growth inhibition” value is reported as -15.7%. In the case of `CCN(CC)C(=O)CSc1nnc(-c2ccc(S(=O)(=O)NCc3ccccc3Cl)cc2)o1`, the “activity change, negative = growth inhibition” value is reported as -18.3%. In the case of `O=C(Nc1c(-c2ccccc2)nc2c(Br)cc(Br)cn12)c1ccco1`, the “activity change, negative = growth inhibition” value is reported as -16.2%. With `CCN1C(=NCc2ccc(OC)cc2)N[C@@H](CCc2ccccc2)[C@H](C(=O)NCc2ccc(OC)cc2)[C@H]1C` the Potency was 9.2 µM (active). With `O=[N+]([O-])c1ccc(CN2CC(N3CCC(c4ccccc4)CC3)CS2(=O)=O)cc1` (centres undefined) the Potency was 23.1 µM (active). In the case of `COC(=O)Cn1cc(C(=O)c2cccs2)c2ccccc21`, the “activity change, negative = growth inhibition” value is reported as -9.78%. For `COC(=O)c1c(NC(=O)COc2ccc(Cl)cc2Cl)sc2c1CC(C)(C)NC2(C)C`, the Potency was 8.2 µM (active). With `CN(C)C(=O)CCc1ccc2c3c([nH]c2c1)[C@]1(CCc2ccccc2)[C@@H](C(=O)N2CCCCC2)C[C@H](CC(=O)NCCC2=CCCCC2)C(=O)N1CC3` the Potency was 9.2 µM (active). In the case of `Cc1nn(-c2cc(Cl)ccc2N)c(=O)c2ccccc12`, the “activity change, negative = growth inhibition” value is reported as -14.5%. In the case of `Cc1nc2ccc(NC(=S)N3CCC(C)CC3)cc2nc1C`, the “activity change, negative = growth inhibition” value is reported as -18.5%. With `COc1ccc(CNC(=O)c2ccc(-c3cccnc3)c3ccoc23)cc1OC` the Potency was 18.4 µM (active).
